# Inconclusive results are not listed. Where a call stands in place of a potency, no number is given. Activity calls are given as the source filed them. Calls come from the whole dose curve; tested in HEK293 reporter line.
# Test: qHTS for Inhibitors of the Functional Ribonucleoprotein Complex (vRNP) of Lassa (LASV) Arenavirus: LASV Primary Screen - GLuc reporter signal (AID 1347082); note: nearly all actives have a fitted effect of over 60% in size
# Details: LASV minigenome vRNP, Gaussia luciferase reporter; series mostly up to 57.5 µM
row,Compound,Potency
1,CN(c1nccc(=O)[nH]1)C1CCN(c2nc3ccccc3n2Cc2ccc(F)cc2)CC1,inactive
2,Nc1ccc(S(=O)(=O)NCc2ccccc2)cc1,inactive
3,CCNC(=O)/C=C/c1cccc(Br)c1,inactive
4,Cc1cc(-n2nc3ccc(Cl)cc3n2)c(O)c(C(C)(C)C)c1,inactive
5,CCOC(=O)/C=C(C)/C=C/C=C(C)/C=C/c1c(C)cc(OC)c(C)c1C,inactive
6,CCc1cccc(CC)c1NC(=O)CN(CC(=O)O)CC(=O)O,inactive
7,COCCOCC(OC)OC,inactive
8,C/C(=N\O)c1ccc(OCC(=O)N2CCCCC2)cc1,inactive
9,C=CCN1C[C@H](C(=O)N(CCCN(C)C)C(=O)NCC)C[C@@H]2c3cccc4[nH]cc(c34)C[C@H]21,inactive
10,COc1cc2nc(Cl)nc(N)c2cc1OC,inactive
11,COc1cc(OC)nc(O[C@H](C(=O)O)C(OC)(c2ccccc2)c2ccccc2)n1,inactive
12,CN=C(NC#N)Nc1ccc(C2=NNC(=O)CC2C)cc1 (stereo unspecified),inactive
13,Nc1ccc([N+](=O)[O-])c(C(F)(F)F)c1,inactive
14,CN1CCC[C@@H]1c1cccnc1,inactive
15,NS(=O)(=O)c1cc2c(cc1Cl)NC(C(Cl)Cl)NS2(=O)=O (stereo unspecified),inactive
16,O=C(Nc1ccc(Cl)c(Cl)c1)C1CC1,inactive
17,CC(=O)N/N=C/c1ccc([N+](=O)[O-])o1,inactive
18,O=C(CCCl)NCc1ccccc1,inactive
19,O=C(O)CCCC[P+](c1ccccc1)(c1ccccc1)c1ccccc1,inactive
20,CC(=O)Nc1ccc(CC(=O)O)cc1,inactive
21,N[C@@H](CCC(=O)N[C@@H](CS)C(=O)NCC(=O)O)C(=O)O,inactive
